The structures appear in SMILES notation. Several values for one entry are separate records, joined by “and”; a condition that tells them apart may be missing. Equal values may be shown once. Inconclusive results are not listed. Activity calls are given as the source filed them. Calls come from the whole dose curve; as a rule, active = well fitted inhibition curve with a large enough effect; inconclusive = small, poorly fitted or top-dose-only effect; inactive = flat fitted curve, though single readings scatter.
% is set by controls: 0 for no effect and ±100 for the full control effect.

The first experiment in a line: Drug repurposing screens with cells derived from glioblastoma tumor samples (AID 1345199). Note: nearly all actives have a fitted effect of over 40% in size. Particulars: GBM patient neurospheres viability, ATP luminescence, 48 h; at 46 µM (top of the series); tumour line A. In outline:
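Four patient lines of CD133+ GBM neurospheres were screened at several concentrations; hits were retested in those lines plus three slower-growing GBM lines, using 48-hour treatment and ATP-based viability.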
Take `NC(=O)NC(=O)Cc1ccccc1`: the activity, negative = cell killing was -32.3% (inactive). Same read-out and setting: the same measure for `NC(=O)NNc1ccccc1`: -34.9% (inactive); for `N[C@H](C(=O)O)c1ccc(O)cc1`: -28.4% (inactive). Still for that read-out and setting: the same measure for `NC(=O)c1ncn([C@@H]2O[C@H](CO)[C@@H](O)[C@H]2O)n1`: -27.6% (inactive); for `N[C@H]1C(O)O[C@H](CO)[C@@H](O)[C@@H]1O` (some centres undefined): -25.4% (inactive); for `O=S(=O)(O)NC1CCCCC1`: -19.1% (inactive).

For `OC[C@H]1O[C@@H](O[C@@H]2[C@@H](CO)O[C@](O)(CO)[C@H]2O)[C@H](O)[C@@H](O)[C@H]1O`, the activity, negative = cell killing is -20.9% (inactive). In the case of `CC1(C)OC(=O)NC1=O`, the activity, negative = cell killing was -19.4% (inactive).

Turning to `CCCCCCCCCCCCCCCCCCOCC(O)CO` (centres undefined), the activity, negative = cell killing was -23.8% (inactive). On the same count and under the same terms, under `CC(=O)CCC(=O)O` stands -21% (inactive). Still for that read-out and setting: under `C=CCn1c(=O)n([C@@H]2O[C@H](CO)[C@@H](O)[C@H]2O)c2nc(N)[nH]c(=O)c21` stands -17.2% (inactive); under `CC1(C)CO[C@@H](CC(=O)O)CN1`, -28.2% (inactive).

For the molecule `CC(=O)Oc1c(C)c(C)c2c(c1C)CC[C@@](C)(CCC[C@H](C)CCC[C@H](C)CCCC(C)C)O2`, the activity, negative = cell killing is -21.7% (inactive) and -44.1% (inactive). On the same count and under the same terms, under `CC(=O)NC(Cc1ccccc1)C(=O)O` (centres undefined) stands -20.1% (inactive).

Staying with this experiment, now noted: GBM patient neurospheres viability, ATP luminescence, 48 h; at 46.1 µM (top of the series); tumour line C.
Consider `NC(=O)NC(=O)Cc1ccccc1`, for which the activity, negative = cell killing was -5.24% (inactive). For `NC(=O)NNc1ccccc1`, the activity, negative = cell killing is -25.2% (inactive) and -16.9% (inactive). The same measure, in the same setting: under `N[C@H](C(=O)O)c1ccc(O)cc1` stands -10.2% (inactive); under `NC(=O)c1ncn([C@@H]2O[C@H](CO)[C@@H](O)[C@H]2O)n1`, -10.2% (inactive). For the molecule `N[C@H]1C(O)O[C@H](CO)[C@@H](O)[C@@H]1O` (some centres undefined), the activity, negative = cell killing was -6.46% (inactive). Still for that read-out and setting: under `OC[C@H]1O[C@@H](O[C@@H]2[C@@H](CO)O[C@](O)(CO)[C@H]2O)[C@H](O)[C@@H](O)[C@H]1O` stands -24.2% (inactive); under `CNCCC(Oc1ccc(C(F)(F)F)cc1)c1ccccc1` (centres undefined), -4.69% (inactive); under `CN(C)CCCO[C@@H]1[C@H]2OC(C)(C)O[C@H]2O[C@@H]1C(O)CO` (some centres undefined), -10.9% (inactive).

Regarding `CSc1ccc2c(c1)N(CCC1CCCCN1C)c1ccccc1S2` (centres undefined), the activity, negative = cell killing was -0.209% (inactive).

For `CC1=C(CC(=O)O)c2cc(F)ccc2/C1=C\c1ccc(S(C)=O)cc1` (centres undefined), the activity, negative = cell killing was -18.8% (inactive).

As to `CN1[C@@H]2CC(OC(=O)[C@H](CO)c3ccccc3)C[C@H]1[C@@H]1O[C@@H]12` (some centres undefined), the activity, negative = cell killing is 15.6% (inactive) and -2.3% (inactive). On the same count and under the same terms, under `CC1(C)OC(=O)NC1=O` stands 10.3% (inactive); under `CCCCCCCCCCCCCCCCCCOCC(O)CO` (centres undefined), 24.6% (inactive). Still for that read-out and setting: under `CC(=O)CCC(=O)O` stands -0.404% (inactive). `C=CCn1c(=O)n([C@@H]2O[C@H](CO)[C@@H](O)[C@H]2O)c2nc(N)[nH]c(=O)c21`: the activity, negative = cell killing is -7.78% (inactive).

For `CC1(C)CO[C@@H](CC(=O)O)CN1`, the activity, negative = cell killing was -15.1% (inactive). Same read-out and setting: the same measure for `CC(=O)Oc1c(C)c(C)c2c(c1C)CC[C@@](C)(CCC[C@H](C)CCC[C@H](C)CCCC(C)C)O2`: -8.98% (inactive) and 2.94% (inactive) and -0.939% (inactive). Still for that read-out and setting: under `CN(C)CCCN1c2ccccc2Sc2ccc(Cl)cc21` stands -4.19% (inactive); under `Cc1cc(O)cc2c1O[C@](C)(CCC[C@H](C)CCC[C@H](C)CCCC(C)C)CC2`, -14.5% (inactive); under `CC(=O)NC(Cc1ccccc1)C(=O)O` (centres undefined), -23.9% (inactive).

Values taken from PubChem BioAssay (NCATS).
